In the library only some 3.9% were active in any assay of this set; here they are far more common.
CASP6 VEID inh = human caspase-6 inhibitors, primary screen, biochemical, VEID-R110 fluorescence, single point, set 2; P55212; AID 686996, 2013; purified caspase-6, Z-VEID-R110 cleavage fluorescence; inhibition, % at 12.5 µM; 0.53% of 350,000 active;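 active means mean inhibition across replicates at least about 35%, with every replicate also reaching that limit, limit read from the data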;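 further: 0% = median of neutral control wells and 100% = no fluorescence left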
CDK5 inh = inhibitors of human CDK5/p35 kinase, primary screen, biochemical, single concentration | inhibition, % at 10 µM | Recombinant CDK5/p35, ADP-Glo luminescence, 60 min | Cyclin-dependent kinase 5 (Homo sapiens) + Cyclin-dependent kinase 5 activator 1 (Homo … | 0.01% of 330,000 active;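 active means highest replicate inhibition of at least 50% and at least 75% of replicates reaching 50%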;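 further: plate controls were DMSO neutral control for no effect and GW8510 at 10 µM for full effect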
Glyco luc inh = increase of ERlucT glycosylation luciferase signal, primary screen, N-linked glycosylation inhibitor project, D54 ERlucT cells, luminescence, set 2. reporter increase, % at 12.5 µM. 0.23% of 360,000 active. D54 ERlucT glycosylation luciferase reporter, 24 h; percent of 100 nM tunicamycin response. AID 588692, 2011;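 active means mean luciferase reporter signal, scaled so untreated is 0 and the glycosylation-blocking control 100, at or above a set limit in every replicate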;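 further: luciferase carries N-glycosylation sites so blocking glycosylation raises the light; 0% = median of neutral control wells and 100% = median of 100 nM tunicamycin wells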
Mot1-301 SUMO = yeast Mot1-301 growth rescue at high temperature, primary screen, SUMOylation pathway inhibitor project, S. cerevisiae, ATP luminescence, 38.5C | AID 2716, 2010 | S. cerevisiae Mot1-301 growth rescue; percent above DMSO median, 100 means doubled | 1% of 320,000 active | growth rescue, % at 18.8 µM;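 active means every valid replicate shows activation above 250% relative to neutral control wells; inactive means the rest, any valid replicate at or below 250%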;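 further: OY570 slx delta 5 strain wells were the positive control but not used for scaling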
ALR inh = inhibitors of human ALR sulfhydryl oxidase, primary screen, biochemical, H2O2 detection, HRP-luminol luminescence, single point. 3.8% of 290,000 active. purified ALR, DTT oxidation. FAD-linked sulfhydryl oxidase ALR (Homo sapiens), P55789. inhibition, % (no concentration beside the values);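 active means mean replicate inhibition above about 79%, with every replicate also reaching it, limit read from the data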
NSD2 inh = NSD2 histone methyltransferase inhibitors, primary screen, biochemical, AlphaScreen, single concentration, set 2; inhibition, % at 12.5 µM; AID 743445, 2014; NSD2 peptide methylation, 120 min; 0.54% of 310,000 active; Histone-lysine N-methyltransferase NSD2 (Homo sapiens), O96028; in the data active means inhibition above about 50%
Target sequence (O96028 whole entry, looked up): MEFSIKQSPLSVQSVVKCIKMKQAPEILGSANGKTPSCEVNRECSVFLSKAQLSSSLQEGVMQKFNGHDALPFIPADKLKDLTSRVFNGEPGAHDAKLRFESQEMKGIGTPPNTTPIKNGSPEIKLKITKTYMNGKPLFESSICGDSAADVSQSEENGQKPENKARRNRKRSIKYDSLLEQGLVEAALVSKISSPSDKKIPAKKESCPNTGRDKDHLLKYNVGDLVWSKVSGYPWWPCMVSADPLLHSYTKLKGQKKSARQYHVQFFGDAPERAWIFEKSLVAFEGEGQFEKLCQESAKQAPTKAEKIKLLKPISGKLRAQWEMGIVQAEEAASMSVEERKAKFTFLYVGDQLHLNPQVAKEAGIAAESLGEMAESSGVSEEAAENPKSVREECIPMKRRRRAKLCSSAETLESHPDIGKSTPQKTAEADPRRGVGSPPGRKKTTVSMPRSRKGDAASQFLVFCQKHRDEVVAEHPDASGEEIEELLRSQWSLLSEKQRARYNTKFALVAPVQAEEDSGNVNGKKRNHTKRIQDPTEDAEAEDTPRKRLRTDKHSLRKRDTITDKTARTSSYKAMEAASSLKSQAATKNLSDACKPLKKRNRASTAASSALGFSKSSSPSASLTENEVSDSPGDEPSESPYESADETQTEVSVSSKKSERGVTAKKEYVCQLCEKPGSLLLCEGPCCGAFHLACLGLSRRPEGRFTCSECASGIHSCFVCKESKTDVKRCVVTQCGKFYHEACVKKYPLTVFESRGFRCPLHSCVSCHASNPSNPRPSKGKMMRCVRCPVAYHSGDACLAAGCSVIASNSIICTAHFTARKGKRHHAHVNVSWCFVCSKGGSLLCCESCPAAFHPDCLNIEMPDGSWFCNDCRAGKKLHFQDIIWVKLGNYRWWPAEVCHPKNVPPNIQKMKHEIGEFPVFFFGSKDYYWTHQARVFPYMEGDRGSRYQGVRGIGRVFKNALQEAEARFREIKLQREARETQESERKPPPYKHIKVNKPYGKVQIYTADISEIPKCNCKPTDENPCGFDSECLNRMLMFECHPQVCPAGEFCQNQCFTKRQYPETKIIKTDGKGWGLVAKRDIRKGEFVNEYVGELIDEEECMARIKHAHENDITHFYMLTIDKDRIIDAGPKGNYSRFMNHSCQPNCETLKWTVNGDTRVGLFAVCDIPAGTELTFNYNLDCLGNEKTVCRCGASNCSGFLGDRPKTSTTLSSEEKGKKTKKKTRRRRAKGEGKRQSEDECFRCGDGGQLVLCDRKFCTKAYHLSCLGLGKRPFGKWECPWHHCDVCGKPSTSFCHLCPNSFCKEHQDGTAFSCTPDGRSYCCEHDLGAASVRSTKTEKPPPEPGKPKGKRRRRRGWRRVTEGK
* marks the source's active call; other numbers are inactive results; i = inactive; . = not tested or not shown.

SMILES | CASP6 VEID inh | CDK5 inh | Glyco luc inh | Mot1-301 SUMO | ALR inh | NSD2 inh
COc1ccccc1CNc1nc(Nc2ccccc2-n2cccn2)c2sccc2n1 | 43* | . | -3 | . | . | 0
C[C@@H]1CN([C@H](C)CO)S(=O)(=O)c2ccc(-c3ccccc3)cc2O[C@@H]1CN(C)C(=O)Cc1ccccc1 | 1 | . | . | . | . | .
COc1cccc(-c2nc(CS(=O)(=O)CC(=O)NC3CCCc4ccccc43)c(C)o2)c1 (configuration not stated) | -1 | 0 | 2 | -19 | 89* | .
CC(C)Nc1nc(Cl)nc(N(C#N)CN2C(=O)c3ccccc3S2(=O)=O)n1 | 0 | 0 | 0 | -3 | 31 | 10
O=C(CSC1=NCCS1)Nc1cccc2ccccc12 | . | 3 | 1 | 10 | 98* | -2
Nn1c(Nc2ccccc2)nc2sc3c(c2c1=O)CCCC3 | -3 | 2 | 2 | 4 | 81* | -7
CN(C)/C=N/c1nc(-c2ccc3c(c2)OCO3)cs1 | 0 | 0 | -2 | 5 | 98* | -31
O=C(NCc1ccccn1)C(=O)NCc1ccccn1 | -4 | -6 | 0 | 295* | -21 | 3
CCC(=O)NCc1c(Cl)cccc1-n1cccc1 | . | 1 | 3 | -2 | -16 | 0
O=C(/C=C/c1ccccc1[N+](=O)[O-])Oc1ccccc1 | . | . | . | -4 | 4 | .
CCOc1ccc(S(=O)(=O)NCCC(=O)N2CCN(c3ccc(OC)cc3)CC2)cc1 | 1 | 0 | -2 | -1 | 77* | -2
COc1ccc(NC2CCCN(C(=O)COc3ccc(Cl)cc3C)C2)cc1OC (configuration not stated) | 1 | 2 | -2 | 0 | 96* | 13
C[C@@H]1CN([C@H](C)CO)C(=O)c2cc(NC(=O)Cc3ccccc3)ccc2O[C@@H](C)CCCCO[C@@H]1CN(C)C(=O)Nc1cccc2ccccc12 | 1 | . | . | . | . | .
COc1cc(C)ccc1NC(=O)Cc1csc(NC(=O)Nc2ccccc2OC)n1 | 1 | -1 | -2 | 178 | 0 | -1
Cc1cccc(CSCc2ccc(C(=O)NCC3CCCO3)o2)c1 (configuration not stated) | 0 | -1 | -4 | 315* | 35 | .
Cc1c(NC(=O)C(c2ccccc2)c2ccccc2)cccc1C(=O)O | 3 | 2 | 0 | 267 | 5 | -9
COC(=O)C[C@@H]1CC[C@H]2[C@H](COc3ccc(NC(=O)c4cccc(OC)c4)cc3C(=O)N2C)O1 | 0 | . | . | . | . | .
CCN(CC)CCNC(=O)c1cc2c(-c3ccc(Cl)cc3)nn(C)c2s1 | -14 | 6 | 36* | . | . | .
C[C@@H]1CN([C@H](C)CO)C(=O)c2cccc(NC(=O)Nc3ccccc3)c2O[C@@H]1CN(C)S(=O)(=O)c1ccc(Cl)cc1 | 0 | . | . | . | . | .
Oc1ccc(/C=N/Nc2ccc(Cl)nn2)cc1O | 11 | 1 | -2 | -10 | 99* | 7
CC(=O)N(C)C[C@H]1Oc2cc(C#Cc3cccnc3)ccc2S(=O)(=O)N([C@H](C)CO)C[C@H]1C | 6 | . | . | . | . | .
CCOC(=O)N1CCN(C(=O)c2ccc3c(c2)N(Cc2ccc(F)cc2)CCS3)CC1 | -1 | 0 | -3 | 22 | 98* | .
CCS(=O)(=O)N[C@H]1C=C[C@@H](CC(=O)N2CCCCC2)O[C@@H]1CO | 0 | . | . | . | . | .
C[C@H](CO)N1C[C@H](C)[C@@H](CN(C)C)Oc2ccc(NC(=O)CCC(F)(F)F)cc2CC1=O | 3 | . | . | . | . | .
COc1ccc(-c2ccc3c(c2)[C@H]2[C@H](CCN2S(=O)(=O)c2ccccc2F)[C@H](CO)N3C)cc1 | -2 | . | . | . | . | .
SMILES | CASP6 VEID inh | CDK5 inh | Glyco luc inh | Mot1-301 SUMO | ALR inh | NSD2 inh
CCOC(=O)c1[nH]c2c(c1C)C(=O)CC(c1ccco1)C2 (configuration not stated) | 33 | 0 | 6 | 3 | -81 | .
COc1ccc(CNC(=O)c2cccs2)cc1 | . | -2 | 0 | 334* | -3 | 0
O=C(N[C@H]1CC[C@H](CCNS(=O)(=O)c2ccccc2)O[C@@H]1CO)c1cnccn1 | 1 | . | . | . | . | .
O=C(c1ccc(F)cc1)N1[C@@H](CO)[C@@H]2c3ccccc3NC[C@@H]21 | -1 | . | . | . | . | .
O=C(NCCCN1CCCC1)c1ccc2c(c1)N(Cc1ccccc1)CCS2 | 2 | -1 | -6 | 22 | 99* | 6
C[C@@H]1CN([C@H](C)CO)C(=O)c2cccc(NS(C)(=O)=O)c2O[C@H]1CN(C)S(=O)(=O)c1cccs1 | -7 | . | . | . | . | .
CCN(CC)C1CCN(Cc2c(C(=O)N3CCCCCCC3)nc3ccc(Cl)cn23)C1 (configuration not stated) | 64* | 1 | 1 | 13 | -3 | 42
O=C(CN1CCOCC1)NCC[C@@H]1CC[C@@H](NS(=O)(=O)c2ccc(Cl)cc2)[C@@H](CO)O1 | 3 | . | . | . | . | .
C=CCn1cccc(C(=O)Nc2ccc(N(C)C)cc2)c1=O | -4 | 0 | 1 | -3 | 99* | 4
O=C(C[C@H]1CC[C@H](NC(=O)C2CC2)[C@H](CO)O1)NCC1CC1 | 1 | . | . | . | . | .
O=C(NCc1ccncc1)[C@@H]1[C@@H](CO)[C@@H]2Cn3c(ccc(-c4cccnc4)c3=O)[C@@H]2N1C(=O)C1CC1 | -2 | . | . | . | . | .
CC(C)CC#Cc1ccc2c(c1)O[C@H](CN(C)C(=O)C1CCCCC1)[C@H](C)CN([C@@H](C)CO)S2(=O)=O | 0 | . | . | . | . | .
O=C(CCc1ccccc1)NCC(c1ccco1)N1CCc2ccccc21 (configuration not stated) | 0 | -1 | 9 | 14 | 98* | -1
CNC(=S)N(CCc1c(C)[nH]c2ccccc12)Cc1cccnc1 | 0 | 2 | 1 | -25 | 100* | 13
COc1cc([N+](=O)[O-])c(OC)cc1Nc1ccccc1C(=O)O | 29 | . | . | . | . | 15
C/C(=N\NC(=O)c1ccc(N)cc1)C1CC1 | -7 | -1 | 1 | -1 | 21 | -4
C[C@H]1CN([C@@H](C)CO)C(=O)c2cc(NC(=O)Cc3cn(C)c4ccccc34)ccc2O[C@@H]1CN(C)S(=O)(=O)c1cccs1 | -2 | . | . | . | . | .
FC(F)(F)c1cnc(NNC(=S)Nc2ccccc2Cl)c(Cl)c1 | . | 1 | -2 | 5 | 97* | -2
CC(=O)Nc1ccc(C(=O)Nc2nc(-c3ccccn3)cs2)cc1 | 6 | 2 | 0 | -12 | -21 | 0
c1ccc(NCc2ccncc2)cc1 | -2 | 0 | 0 | -16 | 4 | 1
